Test results: ChEMBL document CHEMBL1201862, “PubChem BioAssay data set” (2004)
In all, about 400,000 compounds went through this assay and about 2,100 (0.53%) were called active. Not shown: some 14% with an inconclusive outcome. The sample holds actives, similar compounds and a random draw of the others, so the mix is not that of the screen. The rule behind the calls is not given here.

Target: Ataxin-2 (Homo sapiens) (UniProt Q99700)
Experiment: qHTS for Inhibitors of ATXN expression.
Format: functional

Ataxin-2 (Homo sapiens), sequence (Q99700 whole entry): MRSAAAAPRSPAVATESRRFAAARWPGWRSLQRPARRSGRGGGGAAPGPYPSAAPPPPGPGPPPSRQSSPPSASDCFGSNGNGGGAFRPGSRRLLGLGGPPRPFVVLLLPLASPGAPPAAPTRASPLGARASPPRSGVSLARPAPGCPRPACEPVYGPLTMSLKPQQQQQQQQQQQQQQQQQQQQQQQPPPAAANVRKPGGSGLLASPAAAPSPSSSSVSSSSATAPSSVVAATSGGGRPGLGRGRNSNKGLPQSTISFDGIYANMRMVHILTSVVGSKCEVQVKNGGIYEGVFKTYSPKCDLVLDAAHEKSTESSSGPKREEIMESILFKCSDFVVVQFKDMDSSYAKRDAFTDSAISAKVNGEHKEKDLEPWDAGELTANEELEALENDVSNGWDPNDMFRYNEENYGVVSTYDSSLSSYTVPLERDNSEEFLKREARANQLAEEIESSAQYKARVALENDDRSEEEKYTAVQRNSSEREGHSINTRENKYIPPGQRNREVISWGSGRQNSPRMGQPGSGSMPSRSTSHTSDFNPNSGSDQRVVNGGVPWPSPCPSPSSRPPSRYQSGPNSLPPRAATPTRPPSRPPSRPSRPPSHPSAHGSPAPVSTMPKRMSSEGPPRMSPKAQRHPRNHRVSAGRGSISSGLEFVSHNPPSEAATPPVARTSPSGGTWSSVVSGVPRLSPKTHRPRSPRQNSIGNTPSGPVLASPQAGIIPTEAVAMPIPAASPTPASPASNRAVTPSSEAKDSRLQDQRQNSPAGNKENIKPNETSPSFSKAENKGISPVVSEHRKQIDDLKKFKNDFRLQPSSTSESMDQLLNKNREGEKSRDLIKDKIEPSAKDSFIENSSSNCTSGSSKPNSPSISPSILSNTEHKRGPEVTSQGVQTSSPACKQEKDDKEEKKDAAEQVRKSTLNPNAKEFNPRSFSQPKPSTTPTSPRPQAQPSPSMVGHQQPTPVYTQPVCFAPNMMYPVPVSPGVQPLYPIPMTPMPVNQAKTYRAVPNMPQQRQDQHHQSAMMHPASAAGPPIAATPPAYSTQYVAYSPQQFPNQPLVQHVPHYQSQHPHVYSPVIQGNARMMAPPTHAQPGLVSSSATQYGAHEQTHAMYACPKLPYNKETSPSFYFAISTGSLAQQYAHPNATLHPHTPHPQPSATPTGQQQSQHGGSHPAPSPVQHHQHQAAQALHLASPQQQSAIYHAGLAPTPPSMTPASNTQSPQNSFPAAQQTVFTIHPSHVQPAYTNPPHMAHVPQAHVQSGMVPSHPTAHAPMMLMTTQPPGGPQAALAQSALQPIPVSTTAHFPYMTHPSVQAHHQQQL

Row | SMILES | Potency
1 | CCOc1ccc(/C=C/c2nc(C#N)c(NCCCOC)o2)cc1 | inactive
2 | Nc1nnnn1/N=C/c1cc(Cl)ccc1O | inactive
3 | O=C(Cn1nnc2ccccc2c1=O)Nc1ccc(S(=O)(=O)N2CCOCC2)cc1 | inactive
4 | CCC(=O)NC(=S)Nc1ccc(S(=O)(=O)NC2CCCCC2)cc1 | inactive
5 | O=S(=O)(c1ccc(Cl)cc1)N(Cc1cccnc1)Cc1cc2ccccc2nc1O | 25.1 µM (active)
6 | CCOC(=O)/C(=C/c1ccc(N2CCC(c3ccccc3)=N2)cc1)C(C)=O | inactive
7 | COc1ccccc1CCNC(=O)CCNS(=O)(=O)c1ccc(NC(C)=O)cc1 | inactive
8 | CCc1ccc(OCCn2c(C3CC(=O)N(Cc4ccc(F)cc4)C3)nc3ccccc32)cc1 (stereo unspecified) | 39.8 µM (active)
9 | COc1cc(C(CCN2CCCC2)c2c(OC)cc(OC)c3c(-c4ccccc4)cc(=O)oc23)cc(OC)c1OC (stereo unspecified) | 22.4 µM (active)
10 | CCCCNC(=O)c1ccc(Cn2c(=S)[nH]c3c([nH]c4ccc(OC)cc43)c2=O)cc1 | 39.8 µM (active)
11 | CCc1c(C2(O)CCCCC2)[nH]c2ccc(C(F)(F)F)cc12 | 25.1 µM (active)
12 | CCn1c(=N)c(C(=O)NC2CCCCC2)cc2c(=O)n3cc(C)ccc3nc21 | inactive
13 | CNC(=O)CSc1nc2ccccc2c(=O)n1C1CCCCC1 | inactive
14 | COc1cc(OC)c2cc(C(=O)N/N=C/c3ccccc3O)[nH]c2c1 | inactive
15 | O=C(CSc1nnc(NC(=O)C2CC2)s1)NCc1cccs1 | inactive
16 | COc1ccccc1C(=O)NCCC(=O)N1CCN(S(=O)(=O)c2cccc(Cl)c2)CC1 | inactive
17 | Cc1c(Br)c(=O)oc2c(Br)c(O)ccc12 | inactive
18 | CCc1ccc(/C=C2\Oc3c(ccc(O)c3CN3CCN(CCO)CC3)C2=O)cc1 | inactive
19 | Cc1nc2sc(C(=O)c3ccccc3)c(N)c2c(C)c1C | inactive
20 | CC(C)c1ccc2[nH]c(O)c(N=NC(=O)c3cccc(S(=O)(=O)Nc4cccc(Cl)c4)c3)c2c1 | 1.41 µM (active)
21 | COc1ccc(Cn2cc(C(=O)c3ccc(C)c(C)c3)c(=O)c3ccccc32)cc1 | 31.6 µM (active)
22 | C[C@H](CO)N1C[C@H](C)[C@@H](CN(C)C(=O)Nc2ccc3c(c2)OCO3)Oc2c(NC(=O)Nc3ccc(C(F)(F)F)cc3)cccc2C1=O | 22.4 µM (active)

Row | SMILES | Potency
23 | CN(CCC1CCCCO1)C(=O)CCc1nnc(CCCCc2ccccc2)o1 (stereo unspecified) | inactive
24 | Cc1noc(C)c1CSCC(=O)Nc1ccc(S(C)(=O)=O)cc1 | inactive
25 | COc1ccccc1/C=C/CN1CCC(CO)(Cc2ccccc2)CC1 | inactive
26 | Cc1nnsc1C(=O)NNc1ccc(Cl)cc1 | inactive
27 | COc1ccc2cc3cc(C(=O)Nc4ccc5c(c4)OCO5)oc3nc2c1 | 22.4 µM (active)
28 | O=C(Nc1ccc(F)cc1)c1ccc2nc(O)c(O)nc2c1 | inactive
29 | Cc1cccc2c(C(=O)O)c3cccc(C)c3nc12 | inactive
30 | COc1ccc(-c2nn(-c3ccccc3)cc2/C=N/N=C(N)N)cc1OC | 39.8 µM (active)
31 | O=C(NN/C=C1\C(=O)N(c2ccc(Cl)cn2)C(=O)c2ccccc21)c1ccncc1 | inactive
32 | COc1ccc(Cn2c(=O)[nH]c3cc(C(=O)NCCCN4CCCC4)ccc3c2=O)cc1 | inactive
33 | CC/N=c1\scc(-c2ccc(F)cc2)n1/N=C/c1ccccn1 | inactive
34 | CCc1cc(C(=O)c2ccc(C)cc2)c(NC(=O)CCl)s1 | 31.6 µM (active)
35 | O=C(O)c1ccc(CP(=O)(c2ccccc2)c2ccccc2)cc1 | inactive
36 | COC1=C(c2ccccc2)C(=O)c2ccccc2C1=O | inactive
37 | FC(F)(F)c1cccc(NC(S)=NCc2ccc(Cl)cc2)c1 | inactive
38 | N#Cc1ccc(NC(=O)CSc2nc3nc(O)cc(O)c3s2)cc1 | inactive
39 | COc1cccc(C2C3=C(O)CC(C)(C)CC3=Nc3cc(OC)c(OC)cc32)c1 (stereo unspecified) | inactive
40 | CCOC(=O)CN1C(=O)S/C(=C\c2ccc3c(c2)OCO3)C1=O | inactive
41 | COc1ccc(/C=N/n2c(S)nnc2COc2ccccc2)cc1OC | inactive
42 | Oc1cccc(Nc2c3ccccc3nc3ccccc23)c1 | inactive
43 | COc1ccc(C(=O)N/N=C/c2sc3ccccc3c2O)cc1 | inactive
44 | CCn1c(SCC(=O)Nc2cccc(Cl)c2)nnc1-c1nonc1NC(C)=O | inactive

Row | SMILES | Potency
45 | Cc1cc(C(=O)COC(=O)Cc2c(F)cccc2Cl)c(C)n1C | inactive
46 | Cc1ccc(/C=N/N2CCCCC2)o1 | inactive
47 | CCOC(=O)C1CCCN(CC(=O)Nc2nc(-c3ccccc3)cs2)C1 (stereo unspecified) | inactive
48 | COc1cc(CC(=O)OCC(=O)N2CCCCC2C)cc(OC)c1OC (stereo unspecified) | inactive
49 | C=Cc1ccc(Cn2c(C(=O)O)c(CNC3CCCC3)c3ccc(C)cc32)cc1 | 44.7 µM (active)
50 | N#CCC(=O)N/N=C/c1ccc(N2N=C(c3ccccc3)CC2c2ccccc2)cc1 (stereo unspecified) | inactive
51 | CN(C)c1ccc(/C=N/N=C2/SC(CC(=O)O)C(=O)N2c2ccc(O)cc2)cc1 (stereo unspecified) | inactive
52 | Cc1ccc(C)c(N(C(=O)c2snc(C(N)=O)c2N)C(C(=O)NCC2CCCO2)c2ccc(C)o2)c1 (stereo unspecified) | inactive
53 | CCC(C)NC(=O)c1oc2ccc(S(=O)(=O)N3CCC4(CC3)OCCO4)cc2c1C (stereo unspecified) | inactive
54 | COC(=O)CCNC(=O)c1ccc2nc(Cc3ccc(OC)cc3)oc2c1 | inactive
55 | COc1cccc(C(=O)Nc2cccc(-c3ccc(N4CCOCC4)nn3)c2)c1OC | inactive
56 | N#Cc1c(N)n(CCCN2CCOCC2)c2nc3ccccc3nc12 | inactive
57 | C=CC[C@@H](CC(=O)N(CCO)Cc1ccccc1)C(=O)N[C@@H](COC(=O)[C@H](CC=C)CC(=O)OC(C)(C)C)Cc1c[nH]c2ccccc12 | 22.4 µM (active)
58 | c1ccc(CNc2nc(NCc3ccccc3)c3ccccc3n2)cc1 | 39.8 µM (active)
59 | CC(=O)Nc1cc(-c2ccc(N3CCN(C)CC3)cc2)cn2c(-c3ccc(F)c(Cl)c3)cnc12 | 35.5 µM (active)
60 | O=C(O)CC/C(=N/NC(=O)CNC(=O)Cc1ccccc1)c1ccccc1 | inactive
61 | COc1cccc(-c2cc(C(=O)N/N=C/c3cccc(OC)c3OC)c3ccccc3n2)c1 | inactive
62 | O=C(N[C@@H](Cc1ccccc1)C(=O)OCc1ccccc1)c1[nH]cnc1C(=O)N1CCN(c2ccccc2)CC1 | 22.4 µM (active)
63 | CCc1nnc(NS(=O)(=O)c2ccc(N/C=C/C(=O)c3ccc(C)cc3)cc2)s1 | inactive
64 | O=C(CCl)N1CCN(S(=O)(=O)c2ccc3ccccc3c2)CC1 | 39.8 µM (active)
65 | Cc1ccc(C)c(OCC(O)CN2CCC(CN3C(=O)c4cccc5cccc(c45)C3=O)CC2)c1 (stereo unspecified) | 39.8 µM (active)
66 | COC(C/C=C/C(=O)[C@H](C)OCc1ccccc1)OC | 39.8 µM (active)
